Here are results for 5 compounds from PubChem BioAssay.

Experiment [1] is described as follows: compounds binding Alexa647 anti-His antibody – biochemical, small-molecule microarray, 635 nm fluorescence, artefact control for SMM control protein annotation, primary screen (AID 1128).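 Note: score merges feature fluorescence with signal-to-noise for each printed compound spot.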 Conditions: higher = more signal.
Experiment [2] deals with Human papillomavirus type 1a E7 protein (residues 1-88). Nature of the experiment: HPV1a E7 small-molecule binders, primary screen, biochemical, small-molecule microarray, residues 1-88, 635 nm (AID 1129). Conditions: small-molecule microarray binding, fluorescence 635 nm; higher = more signal.
Experiment [3] addresses Focal adhesion kinase 1 (Homo sapiens) (UniProt Q05397). Nature of the experiment: PTK2 protein binding on printed compound slides – biochemical, small-molecule microarray, 635/667 nm fluorescence, BSA, DTT, primary screen (AID 1130).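 Note: composite of spot emission at 667 nm and signal to noise over triplicate slides.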 The following applies: 635 nm fluorescence, higher = more signal.
Experiment [4] deals with Fibrinogen (Alexa647-labelled). Nature of the experiment: Alexa647-fibrinogen binding to printed small molecules – biochemical, small-molecule microarray, 635/667 nm fluorescence, artefact control for SMM control-protein annotation, profiling panel (AID 1131).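 Note: z-score merges 667 nm fluorescence with per-spot signal-to-noise over triplicate slides.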 Conditions: fibrinogen-A647 binding fluorescence, higher = more signal.
Experiment [5] concerns the target Follistatin (Homo sapiens) (UniProt P19883). Nature of the experiment: FST protein binding to printed compounds – biochemical, small-molecule microarray, 635/667 nm fluorescence, primary screen (AID 1132). The following applies: 635 nm fluorescence, higher = more signal.
The target in experiment [6] is Fibroblast growth factor 2 (Homo sapiens) (UniProt P09038). The experiment is described as follows: basic fibroblast growth factor binding to printed compounds – biochemical, small-molecule microarray, 635/667 nm fluorescence, primary screen (AID 1133). Conditions: FGF2, fluorescence 635/667, higher = more signal.
Experiment [7] in a line: JC-1 mitochondrial potential readout, lung cancer cells – cell-based, A549, JC-1 fluorescence, basal, 24 h, 100 nL, profiling panel (AID 1138).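 Note: A549 lung adenocarcinoma cells under basal conditions with no added stimulus; test concentration not given here.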 Conditions: higher = more signal.
For another experiment, the system named is Lefty1. The experiment is described as follows: Lefty1 protein binding to printed compounds – biochemical, small-molecule microarray, 635/667 nm fluorescence, primary screen (AID 1139). Conditions: fluorescence 635/667, higher = more signal.
In experiment [8] the test system is wheat germ agglutinin (Triticum aestivum), Alexa647-labelled. Nature of the experiment: Alexa647-WGA lectin binding to printed small molecules – biochemical, small-molecule microarray, 635/667 nm fluorescence, artefact control for SMM control-protein annotation, profiling panel (AID 1140).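 Note: score merges 667 nm feature emission with signal to noise over triplicate slides.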 The following applies: WGA-A647 binding, 635 nm fluorescence, higher = more signal.

The target of experiment [9] is Luciferin 4-monooxygenase (Photinus pyralis) (UniProt P08659). Nature of the experiment: inhibition of purified Photinus pyralis luciferase – biochemical, luminescence, purified enzyme, 2006 set, primary screen (AID 1141).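 Note: cell-free assay with purified firefly luciferase at 100 ng per well in PBS; test concentration not given here.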 Conditions: purified firefly luciferase, SteadyGlo luminescence, 30 min; higher = more signal, called active from +8 up or from −8 down.
In experiment [10] the test system is Wnt5a (protein binding on small-molecule microarray). Nature of the experiment: small molecules binding Wnt5a protein – biophysical, small-molecule microarray, 635/667 nm fluorescence, primary screen (AID 1142).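 Note: fluorescence read at 667 nm with signal to noise per printed feature.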 The following applies: 635 nm fluorescence, higher = more signal.
Experiment [11] can be described thus: ATP-based viability of Huh7 replicon cells – cell-based, CellTiter-Glo luminescence, basal, 48 h, cytotoxicity control for HCV replication inhibitor project, primary screen (AID 1143).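 Note: Huh7 hepatoma cells carrying a hepatitis C replication reporter with no stimulus; test concentration not given here.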 The following applies: higher = more signal, called active from +8 up or from −8 down. Background: In antiviral work, replicon cells carry a viral genome segment that copies itself.

The nature of experiment [12]: Pseudomonas biofilm growth suppression – PAO1 strain, BacTiter-Glo luminescence, LB-PBS, primary screen (AID 1144). The following applies: P. aeruginosa PAO1 biofilm, 12 h, higher = more signal.
Experiment [13] is described as follows: basal CRE-LacZ reporter activity in PC12 – cell-based, unstimulated, primary screen (AID 1145). Conditions: no forskolin, luminescence, 4.5 h, higher = more signal, called active from +8 up or from −8 down.
Experiment [14] is described as follows: forskolin-driven CRE-LacZ activity in PC12 – cell-based, CRE-LacZ reporter, forskolin-stimulated, primary screen (AID 1146).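 Note: PC12 cells with 6xCRE LacZ reporter stimulated by forskolin 10 µM; beta-galactosidase reporter signal reflecting CREB driven transcription.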 Conditions: luminescence, 4.5 h, higher = more signal, called active from +8 up or from −8 down.
Experiment [15] has as its target Streptavidin (Streptomyces avidinii) (UniProt P22629). The experiment is described as follows: compounds binding control protein streptavidin – biophysical, small-molecule microarray, 635/667 nm fluorescence, artefact control for SMM compound annotation, primary screen (AID 1147).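 Note: signal reflects streptavidin binding to arrayed compounds as a control protein.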 The following applies: higher = more signal.
Experiment [16] can be described thus: probe aInhba binding on compound microarray – biochemical, small-molecule microarray, 635/667 nm fluorescence, primary screen (AID 1148).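 Note: score merges 667nm spot fluorescence with signal-to-noise for antibody binding to printed compounds.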 Conditions: higher = more signal.
The target in experiment [17] is Torsin-1A (Homo sapiens) (UniProt O14656). Nature of the experiment: TOR1A wild-type binding on microarray – cell lysate, small-molecule microarray, lysate, 635/667 nm, primary screen (AID 1149). The following applies: COS7 hTOR1A-WT lysate, 635 nm fluorescence, higher = more signal.
The target is the same in experiment [18]. Nature of the experiment: torsin A mutant lysate binding on microarrays – cell lysate, small-molecule microarray, COS7 lysate, 635/667 nm fluorescence, primary screen (AID 1150).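 Note: score pools 667 nm emission and signal to noise measuring lysate protein binding.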 Conditions: COS7 hTOR1A mutant lysate, 635 nm fluorescence, higher = more signal.
In experiment [19] the test system is Sonic hedgehog protein (Shh). The experiment is described as follows: Sonic hedgehog microarray binding compounds – biochemical, small-molecule microarray, 635/667 nm fluorescence, primary screen (AID 1151).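 Note: Shh protein binding to compounds spotted on small-molecule microarray slides; score combines spot fluorescence intensity with signal-to-noise across triplicate slides.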 Conditions: 635 nm fluorescence, higher = more signal.

The structures appear in SMILES notation. Activity calls are given as the source filed them. Unless noted, the rule behind the calls is not given here.

Fibroblast growth factor 2 (Homo sapiens), sequence (P09038 whole entry, looked up): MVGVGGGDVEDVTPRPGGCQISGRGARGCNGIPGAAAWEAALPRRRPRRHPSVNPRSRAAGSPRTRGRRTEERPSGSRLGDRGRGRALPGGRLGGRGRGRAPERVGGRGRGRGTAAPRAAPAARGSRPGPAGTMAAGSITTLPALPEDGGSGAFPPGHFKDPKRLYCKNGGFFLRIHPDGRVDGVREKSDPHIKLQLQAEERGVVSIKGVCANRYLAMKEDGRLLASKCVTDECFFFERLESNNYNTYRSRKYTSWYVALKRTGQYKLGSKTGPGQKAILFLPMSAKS
Focal adhesion kinase 1 (Homo sapiens), sequence (Q05397 whole entry, looked up): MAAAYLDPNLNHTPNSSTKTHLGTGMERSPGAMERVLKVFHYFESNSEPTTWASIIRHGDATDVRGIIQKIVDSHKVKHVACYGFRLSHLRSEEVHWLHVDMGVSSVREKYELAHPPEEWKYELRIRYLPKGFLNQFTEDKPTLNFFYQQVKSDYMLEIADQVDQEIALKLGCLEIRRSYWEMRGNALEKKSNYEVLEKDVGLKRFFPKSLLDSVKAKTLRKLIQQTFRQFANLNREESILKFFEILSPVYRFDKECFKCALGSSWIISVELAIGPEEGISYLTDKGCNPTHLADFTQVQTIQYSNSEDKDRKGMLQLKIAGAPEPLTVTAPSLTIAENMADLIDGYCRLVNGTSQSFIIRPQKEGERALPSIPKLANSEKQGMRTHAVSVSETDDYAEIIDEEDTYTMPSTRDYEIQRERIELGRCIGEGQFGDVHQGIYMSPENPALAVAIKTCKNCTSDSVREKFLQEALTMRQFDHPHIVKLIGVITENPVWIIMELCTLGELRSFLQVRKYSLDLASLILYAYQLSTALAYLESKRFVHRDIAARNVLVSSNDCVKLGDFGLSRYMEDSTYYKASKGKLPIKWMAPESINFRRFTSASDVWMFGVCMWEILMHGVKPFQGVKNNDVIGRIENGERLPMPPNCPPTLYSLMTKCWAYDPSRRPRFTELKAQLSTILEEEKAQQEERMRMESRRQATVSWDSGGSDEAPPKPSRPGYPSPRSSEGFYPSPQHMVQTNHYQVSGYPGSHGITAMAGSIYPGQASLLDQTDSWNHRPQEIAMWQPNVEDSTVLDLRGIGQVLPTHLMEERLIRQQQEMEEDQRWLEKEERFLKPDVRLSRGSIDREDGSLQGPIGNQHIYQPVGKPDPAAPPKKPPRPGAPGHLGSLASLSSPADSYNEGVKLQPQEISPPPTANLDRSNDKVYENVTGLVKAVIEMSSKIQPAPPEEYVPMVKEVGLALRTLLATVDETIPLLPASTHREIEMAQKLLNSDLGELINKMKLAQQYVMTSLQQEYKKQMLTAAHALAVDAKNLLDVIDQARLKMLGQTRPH
Luciferin 4-monooxygenase (Photinus pyralis), sequence (P08659 whole entry, looked up): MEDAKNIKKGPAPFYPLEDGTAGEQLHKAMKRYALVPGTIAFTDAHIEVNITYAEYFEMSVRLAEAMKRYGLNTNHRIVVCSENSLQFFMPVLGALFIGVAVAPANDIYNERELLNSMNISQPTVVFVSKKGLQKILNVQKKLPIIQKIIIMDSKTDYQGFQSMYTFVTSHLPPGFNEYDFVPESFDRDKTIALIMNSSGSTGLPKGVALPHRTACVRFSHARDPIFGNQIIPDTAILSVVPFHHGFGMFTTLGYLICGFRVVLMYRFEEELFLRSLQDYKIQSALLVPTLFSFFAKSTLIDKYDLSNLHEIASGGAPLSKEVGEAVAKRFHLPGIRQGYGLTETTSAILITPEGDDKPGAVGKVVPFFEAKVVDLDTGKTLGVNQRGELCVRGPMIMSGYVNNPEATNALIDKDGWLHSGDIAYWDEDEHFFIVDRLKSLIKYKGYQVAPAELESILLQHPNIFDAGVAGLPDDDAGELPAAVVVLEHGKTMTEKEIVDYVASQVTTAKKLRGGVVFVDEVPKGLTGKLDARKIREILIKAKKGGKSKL
Torsin-1A (Homo sapiens), sequence (O14656 whole entry, looked up): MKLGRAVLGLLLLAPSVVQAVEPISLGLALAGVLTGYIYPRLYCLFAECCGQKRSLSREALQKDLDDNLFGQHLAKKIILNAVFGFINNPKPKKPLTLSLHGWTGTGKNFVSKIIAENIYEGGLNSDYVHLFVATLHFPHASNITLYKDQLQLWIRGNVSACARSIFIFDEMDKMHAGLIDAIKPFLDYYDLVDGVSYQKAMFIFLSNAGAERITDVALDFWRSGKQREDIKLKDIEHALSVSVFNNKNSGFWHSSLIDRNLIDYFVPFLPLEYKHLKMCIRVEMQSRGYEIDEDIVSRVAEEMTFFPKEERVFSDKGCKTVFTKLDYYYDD
Follistatin (Homo sapiens), sequence (P19883 whole entry, looked up): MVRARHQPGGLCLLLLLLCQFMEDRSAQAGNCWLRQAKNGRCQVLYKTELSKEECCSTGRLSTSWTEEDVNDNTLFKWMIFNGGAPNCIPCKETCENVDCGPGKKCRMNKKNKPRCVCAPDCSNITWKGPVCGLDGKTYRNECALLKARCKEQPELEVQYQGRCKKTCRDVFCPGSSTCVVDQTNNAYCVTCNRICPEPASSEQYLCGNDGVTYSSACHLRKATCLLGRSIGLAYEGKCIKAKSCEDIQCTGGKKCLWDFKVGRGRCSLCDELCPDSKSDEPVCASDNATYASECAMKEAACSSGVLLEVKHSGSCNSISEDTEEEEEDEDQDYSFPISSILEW
Streptavidin (Streptomyces avidinii), sequence (P22629 whole entry, looked up): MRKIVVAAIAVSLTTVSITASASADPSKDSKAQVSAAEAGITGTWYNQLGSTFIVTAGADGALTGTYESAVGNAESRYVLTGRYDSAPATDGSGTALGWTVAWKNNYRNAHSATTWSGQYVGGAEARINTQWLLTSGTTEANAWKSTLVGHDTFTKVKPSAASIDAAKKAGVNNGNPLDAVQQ

As for `CCOC(=O)C[C@H]1[C@H](OC(=O)Cc2ccc3c(c2)OCO3)[C@@H](NC(=O)C2CCCCC2)c2cc(OCCCO)ccc2N1C(=O)c1ccc2ccccc2n1`, the composite z-score in experiment [1] worked out at 0.0779; in [2], 0.684; in [3] it was 0.309; in experiment [4], 0.581; in experiment [5] it was 1.39; in experiment [6], 1.71. Moreover, the composite z-score was 0.816 with Lefty1; -0.176 in [8]; 0.305 in experiment [10]; 0.658 in experiment [15]; -0.0361 in experiment [16]; 0.392 in the experiment with Torsin-1A (Homo sapiens) [17]. Further, the figures for the composite z-score (with Torsin-1A (Homo sapiens) [18]; in [19]) were 0.172 and 1.39, respectively. For the same compound, the z-score is -0.678 in experiment [7]; 0.862 (inactive) in [9]; -3.34 (inactive) in experiment [11]; -0.273 (inactive) in [12]; 6.45 (inactive) in [13]; 0.871 (inactive) in experiment [14].
For `O=C1C[C@@](C(=O)NCC(F)(F)F)(c2ccc([N+](=O)[O-])cc2)[C@@H](c2ccc(CO)cc2)N1C1CCCCC1`, the composite z-score in [1] was 2.22; in experiment [2], 1.22; in experiment [3] it was 0.847; in [4] it was 0.956; in [5] it was 1.47; in experiment [6] it was 1.28. For the same compound, the composite z-score came out at 0.761 with Lefty1; 0.861 in experiment [8]; 0.247 in experiment [10]; 0.579 in experiment [15]; 0.101 in [16]; 1.36 in the experiment with Torsin-1A (Homo sapiens) [17]. Besides, the composite z-score came to 1.57 with Torsin-1A (Homo sapiens) [18] and 1.22 in experiment [19]. Besides, the z-score in experiment [7] is 0.0267; in [9], 0.414 (inactive); in experiment [11], -1.97 (inactive); in experiment [12] it was 0.0325 (inactive); in experiment [13] it was 0.854 (inactive); in experiment [14] it was -0.369 (inactive).
In the case of `C=CCN1C(=O)[C@@]2(CCC(=O)OC(C)(C)C)N=C(c3ccc(OCCCO)cc3)O[C@H]2c2ccccc21`, the composite z-score in experiment [1] turned out to be 2.33; in experiment [2] it was 0.909; in experiment [3], 1.54; in experiment [4], 0.652; in experiment [5], 1.23; in experiment [6], 0.898. Moreover, the composite z-score in the experiment with Lefty1 is 0.319; in [8] it was 0.525; in [10], 0.228; in experiment [15] it was 0.57; in [16] it was 0.0588; with Torsin-1A (Homo sapiens) [17], -0.0862. Besides, the composite z-score with Torsin-1A (Homo sapiens) [18] stood at 0.0147; in experiment [19], 0.832. Moreover, the z-score in experiment [7] was -0.758; in experiment [9], -4.58 (inactive); in experiment [11] it was -4.68 (inactive); in experiment [12], 0.324 (inactive); in experiment [13] it was 0.573 (inactive); in [14], -2.25 (inactive).
With `C=CCOC(=O)[C@@H]1[C@H]2C(=O)O[C@H](c3ccccc3)[C@H](c3ccccc3)N2[C@H](c2ccc(OCCOC(=O)[C@H]3C[C@H]4C(=O)N[C@@H](CCCC[N+](C)(C)C)C(=O)N4[C@H]3c3ccc(O)cc3)cc2)[C@@]12C(=O)Nc1ccc(I)cc12`, the composite z-score in experiment [1] was determined as 2.62; in experiment [2] it was 1.2; in [3] it was 0.831; in experiment [4], 0.542; in [5] it was 1.4; in [6], 1.62. The composite z-score in the experiment with Lefty1 worked out at 1.63; in experiment [8], 0.756; in experiment [10], 0.568; in experiment [15], 0.0658; in experiment [16] it was 0.0982; with Torsin-1A (Homo sapiens) [17], 0.636. The composite z-score turned out to be 0.644 with Torsin-1A (Homo sapiens) [18] and 2.15 in experiment [19]. Moreover, the z-score in experiment [7] is -1.93; in experiment [9], 0.205 (inactive); in experiment [11] it was -0.449 (inactive); in experiment [12] it was -0.0678 (inactive); in [13], 0.277 (inactive); in [14], -0.391 (inactive).
Regarding `CCCCN1CC=CC23O[C@@H]4C=CCOC(=O)[C@@H]4[C@H]2C(=O)N(CCCO)[C@@H]3C1=O` (stereo not given in full), the composite z-score is 0.56 in experiment [1]; -0.518 in [2]; -0.609 in experiment [3]; -1.28 in experiment [4]; -1.45 in experiment [5]; -0.682 in [6]. In addition, the composite z-score in the experiment on Lefty1 was -0.199; in experiment [8], -0.929; in experiment [10], -0.133; in [15], -0.808; in experiment [16], -0.23; in the experiment with Torsin-1A (Homo sapiens) [17], 0.222. Moreover, the composite z-score with Torsin-1A (Homo sapiens) [18] was -0.107; in [19], -0.512. The z-score is -1.08 in [7]; -0.135 (inactive) in [9]; -1.98 (inactive) in experiment [11]; -0.766 (inactive) in experiment [12]; -0.757 (inactive) in [13]; 1.47 (inactive) in experiment [14].
